The supplement of paper PMC7156485
A number with no mark means an inactive call.

system: TDF; assay: H1.0 immunofluorescence intensity relative to DMSO (% of DMSO); higher = stronger H1.0 induction, active = 120 or more; conditions: concentration: 10 µM; 24 h
Procedure, shortened: (§1)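 H1.0 nuclear intensity or cell number is expressed as percent of the plate control, with the median of replicates taken. HCC1569 and TDF cells were treated with compounds at 10 µM for 24 h at 37 °C, in triplicate, then fixed and immunostained for H1.0 with DAPI as a nuclear stain. HCC1569 values were smoothed to correct for positional effects.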
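Also: TDF is a line of transformed human dermal fibroblasts of mesenchymal origin.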

| Structure (SMILES) | H1.0 immunofluorescence intensity |
| --- | --- |
| CC1CNCCN1S(=O)(=O)c1cccc2cnccc12.Cl.Cl (stereo not given) | 88.4 |
| COc1ccc(C=Cc2cc(OC)cc(=O)o2)cc1 [Yangonin] | 104 |
| N#Cc1cccc(-c2c[nH]c3ncnc(N4CCOCC4)c23)c1 [3-(4-morpholino-7H-pyrrolo[2,3-d]pyrimidin-5-yl)benzonitrile] | 86.3 |
| O=C(O)CCC(C(=O)O)N1C(=O)c2ccccc2C1=O [L-Glutamic acid, N-phthaloyl-] | 91.4 |
| CCCCCCCCCCCCCC=CC(O)C(CO)NCCCCCCCC (stereo not given) [C8 Ceramine] | 95.1 |
| Nc1ncnc2c1cnn2-c1ccccc1 | 91.4 |
| CC(NC(=O)C(C#N)=Cc1ccc(O)c(O)c1)c1ccccc1 (stereo not given) [Tyrphostin AG 527] | 87.7 |
| O=C1CC(c2ccc(O)c(O)c2)Oc2c1ccc(OC1OC(CO)C(O)C(O)C1O)c2O (stereo not given) [Flavanomarein] | 94.9 |
| COC(=O)C1C(O)CCC2CN3CCc4c([nH]c5ccccc45)C3CC21.Cl (stereo not given) [Rauwolscine hydrochloride] | 87 |
| NC1CCN(c2nc3c(cc2F)c(=O)c(C(=O)O)cn3-c2ccc(F)cc2F)C1 (stereo not given) [Tosufloxacin] | 105 |
| N#CC(=Cc1ccc(O)c(O)c1)C(=O)Nc1ccccc1 [Tyrphostin AG 494] | 88 |
| CC(C)(C)c1ccc(C(O)CCCN2CCC(C(O)(c3ccccc3)c3ccccc3)CC2)cc1 (stereo not given) [Terfenadine] | 107 |
| CCCCCCCCCCCC=CCCCCCC(=O)O [7(Z)-Nonadecenoic acid] | 101 |
| O=C(O)CCC(=O)c1ccc(-c2ccccc2)cc1 [Fenbufen] | 92.2 |
| Cl.O.O=C(O)CN(CCN(CC(=O)O)Cc1ccccc1O)Cc1ccccc1O | 108 |
| C#CC1(O)CCC2C3C(C)CC4=C(CCC(=O)C4)C3CCC21C (stereo not given) [Tibolone] | 102 |
| Nc1nc(=O)c2ncn(CCC(CO)CO)c2[nH]1 [Penciclovir] | 90.4 |
| CCOc1cc2ncc(C#N)c(Nc3ccc(F)c(Cl)c3)c2cc1NC(=O)/C=C/CN(C)C | 177 (active) |
| O=C(OC1Cc2c(O)cc(O)cc2OC1c1cc(O)c(O)c(O)c1)c1cc(O)c(O)c(O)c1 (stereo not given) [Epigallocatechin gallate] | 94.8 |
| Cn1c(=O)c2[nH]cnc2n(C)c1=O [Aminophylline] | 98.7 |
| O=C1C(=O)c2ccccc2C(O)=C1C1CCC(c2ccc(Cl)cc2)CC1 (stereo not given) [Atovaquone] | 95 |
| CCCCN1CCCCC1C(=O)Nc1c(C)cccc1C (stereo not given) [Bupivacaine] | 101 |
| COc1cc2ncnc(Nc3ccc(F)c(Cl)c3)c2cc1OCCCN1CCOCC1 | 105 |
| O=C(Nc1cccc(-c2ccccc2)c1)OC1CCCCC1 [cyclohexyl [1,1'-biphenyl]-3-ylcarbamate] | 93.4 |
| CCCCCN(CCCCC)C(=O)C(CCC(=O)O)NC(=O)c1ccc(Cl)c(Cl)c1 (stereo not given) [Lorglumide] | 102 |
| COc1ccccc1N1CCN(CCN(C(=O)c2ccc(F)cc2)c2ccccn2)CC1.Cl.Cl [p-MPPF dihydrochloride] | 89.7 |
| Cc1cc(C(C)(C)C)cc(C)c1CC1=NCCN1.Cl [Xylometazoline hydrochloride] | 98.3 |
| CC(C)(C)c1ccc(S(=O)(=O)C=CC#N)cc1 | 98.3 |
| CC1OC(OC2C(Oc3cc(O)c4c(c3)OC(c3ccc(O)cc3)CC4=O)OC(CO)C(O)C2O)C(O)C(O)C1O (stereo not given) [Naringin] | 96.2 |
| CCCCCC=CCC=CC=CC=CC(SCC(NC(=O)CCC(N)C(=O)O)C(=O)NCC(=O)O)C(O)CCCC(=O)O (stereo not given) [Leukotriene C4] | 90.1 |

system: HCC1569; assay: H1.0 immunofluorescence intensity relative to DMSO (% of DMSO); higher = stronger H1.0 induction, active = 140 or more; conditions: concentration: 10 µM; 24 h
Procedure, shortened: as §1

| Structure (SMILES) | H1.0 immunofluorescence intensity |
| --- | --- |
| CCCCCCCCCCCCCCCCCCc1ccc(C(=O)/C=C/C(=O)O)cc1 [(2E)-4-(4-octadecylphenyl)-4-oxo-2-butenoic acid] | 107 |
| CCCCCCCCCCCCCCCC(=O)OC(CC(=O)O)C[N+](C)(C)C.[Cl-] (racemic) [Palmitoyl-DL-Carnitine chloride] | 110 |
| Nc1[nH]nc2nnc(-c3c(-c4ccccc4)nn4ccccc34)cc12 | 117 |
| COC1C=COC2(C)Oc3c(C)c(O)c4c(O)c(cc([O-])c4c3C2=O)NC(=O)C(C)=CC=CC(C)C(O)C(C)C(O)C(C)C(OC(C)=O)C1C.[Na+] (stereo not given) | 97.5 |
| CN1CCN(c2ccc3c(c2)NC(=C2C(=O)N=c4cccc(F)c4=C2N)N3)CC1 | 149 (active) |
| O=c1c(O)c(-c2ccccc2)oc2cc(O)cc(O)c12 [Galangine] | 100 |
| CCOC(=O)C(CCc1ccccc1)NC(C)C(=O)N1C(C(=O)O)CC2CCCC21 (stereo not given) [Ramipril] | 111 |
| CN(C)C1C(=O)C(C(N)=O)=C(O)C2(O)C(=O)C3=C(O)c4c(O)ccc(Cl)c4C(O)C3CC12.Cl (stereo not given) [Demeclocycline hydrochloride] | 104 |
| Cc1nc2ccccn2c(=O)c1CCN1CCC(C(=O)c2ccc(F)cc2)CC1 [Pirenperone] | 103 |
| CCN1CCN(C(=O)NC(C(=O)NC2C(=O)N3C(C(=O)O)=C(CSc4nnnn4C)CSC23)c2ccc(O)cc2)C(=O)C1=O (stereo not given) [Cefoperazone acid] | 102 |
| CC1CNCCN1S(=O)(=O)c1cccc2cnccc12.Cl.Cl (stereo not given) | 83 |
| COc1ccc(C=Cc2cc(OC)cc(=O)o2)cc1 [Yangonin] | 100 |
| N#Cc1cccc(-c2c[nH]c3ncnc(N4CCOCC4)c23)c1 [3-(4-morpholino-7H-pyrrolo[2,3-d]pyrimidin-5-yl)benzonitrile] | 80.8 |
| O=C(O)CCC(C(=O)O)N1C(=O)c2ccccc2C1=O [L-Glutamic acid, N-phthaloyl-] | 105 |
| CCCCCCCCCCCCCC=CC(O)C(CO)NCCCCCCCC (stereo not given) [C8 Ceramine] | 121 |
| Nc1ncnc2c1cnn2-c1ccccc1 | 104 |
| CC(NC(=O)C(C#N)=Cc1ccc(O)c(O)c1)c1ccccc1 (stereo not given) [Tyrphostin AG 527] | 107 |
| O=C1CC(c2ccc(O)c(O)c2)Oc2c1ccc(OC1OC(CO)C(O)C(O)C1O)c2O (stereo not given) [Flavanomarein] | 99.9 |
| COC(=O)C1C(O)CCC2CN3CCc4c([nH]c5ccccc45)C3CC21.Cl (stereo not given) [Rauwolscine hydrochloride] | 103 |
| NC1CCN(c2nc3c(cc2F)c(=O)c(C(=O)O)cn3-c2ccc(F)cc2F)C1 (stereo not given) [Tosufloxacin] | 104 |

| Structure (SMILES) | H1.0 immunofluorescence intensity |
| --- | --- |
| N#CC(=Cc1ccc(O)c(O)c1)C(=O)Nc1ccccc1 [Tyrphostin AG 494] | 108 |
| CC(C)(C)c1ccc(C(O)CCCN2CCC(C(O)(c3ccccc3)c3ccccc3)CC2)cc1 (stereo not given) [Terfenadine] | 126 |
| CCCCCCCCCCCC=CCCCCCC(=O)O [7(Z)-Nonadecenoic acid] | 96.9 |
| O=C(O)CCC(=O)c1ccc(-c2ccccc2)cc1 [Fenbufen] | 119 |
| Cl.O.O=C(O)CN(CCN(CC(=O)O)Cc1ccccc1O)Cc1ccccc1O | 90.1 |
| C#CC1(O)CCC2C3C(C)CC4=C(CCC(=O)C4)C3CCC21C (stereo not given) [Tibolone] | 110 |
| Nc1nc(=O)c2ncn(CCC(CO)CO)c2[nH]1 [Penciclovir] | 117 |
| CCOc1cc2ncc(C#N)c(Nc3ccc(F)c(Cl)c3)c2cc1NC(=O)/C=C/CN(C)C | 84.6 |
| O=C(OC1Cc2c(O)cc(O)cc2OC1c1cc(O)c(O)c(O)c1)c1cc(O)c(O)c(O)c1 (stereo not given) [Epigallocatechin gallate] | 100 |
| Cn1c(=O)c2[nH]cnc2n(C)c1=O [Aminophylline] | 96.4 |
| O=C1C(=O)c2ccccc2C(O)=C1C1CCC(c2ccc(Cl)cc2)CC1 (stereo not given) [Atovaquone] | 108 |
| CCCCN1CCCCC1C(=O)Nc1c(C)cccc1C (stereo not given) [Bupivacaine] | 120 |
| COc1cc2ncnc(Nc3ccc(F)c(Cl)c3)c2cc1OCCCN1CCOCC1 | 112 |
| O=C(Nc1cccc(-c2ccccc2)c1)OC1CCCCC1 [cyclohexyl [1,1'-biphenyl]-3-ylcarbamate] | 88.6 |
| CCCCCN(CCCCC)C(=O)C(CCC(=O)O)NC(=O)c1ccc(Cl)c(Cl)c1 (stereo not given) [Lorglumide] | 96.4 |
| COc1ccccc1N1CCN(CCN(C(=O)c2ccc(F)cc2)c2ccccn2)CC1.Cl.Cl [p-MPPF dihydrochloride] | 87.2 |
| Cc1cc(C(C)(C)C)cc(C)c1CC1=NCCN1.Cl [Xylometazoline hydrochloride] | 110 |
| CC(C)(C)c1ccc(S(=O)(=O)C=CC#N)cc1 | 135 |
| CC1OC(OC2C(Oc3cc(O)c4c(c3)OC(c3ccc(O)cc3)CC4=O)OC(CO)C(O)C2O)C(O)C(O)C1O (stereo not given) [Naringin] | 86.1 |
| CCCCCC=CCC=CC=CC=CC(SCC(NC(=O)CCC(N)C(=O)O)C(=O)NCC(=O)O)C(O)CCCC(=O)O (stereo not given) [Leukotriene C4] | 105 |
